Results reported in PubChem BioAssay AID720709 (National Center for Advancing Translational Sciences (NCATS), 2013).
Out of some 360,000 compounds screened, about 520 (0.14%) were called active. Inconclusive results (about 3%) are left out. Many of the other results were omitted from the sample, so actives are more common in it than they were. Unmarked numbers belong to inactive results. The call rests on the fitted dose curve; in most records, active means well fitted inhibition curve with a large enough effect; inconclusive means small, poorly fitted or top-dose-only effect; inactive means no such curve, though single readings can be large or run the other way.

target: Rap guanine nucleotide exchange factor 3 (Homo sapiens) (UniProt O95398); test: qHTS for Antagonist of cAMP-regulated guanine nucleotide exchange factor 3 (EPAC1): primary screen; settings: EPAC1 GEF assay, Rap1b-BODIPY-GDP exchange fluorescence; series mostly up to 115 µM; activity change, negative = inhibition: at the top concentration; further: nearly all actives have a fitted effect of over 50% in size;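 on activity change, negative = inhibition: plate controls were vehicle for no effect and positive control for full effect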
Source text: In multi-cellular eukaryotic organisms, the effects of cAMP are transduced by two ubiquitously-expressed intracellular cAMP receptors, the classic protein kinase A/cAMP-dependent protein kinase (PKA/cAPK) and the more recently discovered exchange protein directly activated by cAMP/cAMP-regulated guanine nucleotide exchange factor (EPAC/cAMP-GEF). Both PKA and EPAC are ubiquitously expressed in all tissues, and an increase in intracellular cAMP levels will lead to the activation of both PKA and EPAC. Therefore, careful dissections of the individual role and relative contribution of EPAC and PKA within the overall cAMP signaling in various model systems are critical for further elucidating the mechanism of cAMP signaling. To date no EPAC-specific antagonists and agonist, as well as isoform-specific agonists have been reported, and developing EPAC-specific pharmacological probes to determine the physiological functions that EPAC play in the overall cAMP-mediated signaling remains a major challenge within the research field. Furthermore, identified regulators of EPAC may lead to new mechanism-based therapeutic strategies specifically targeting the EPAC / cAMP-signaling components as EPAC has been implicated to play important roles in major human pathological conditions such as diabetes, heart disease, and cancer. This qHTS will be used to screen the Molecular Libraries Small Molecule Repository (MLSMR) as a concentration-titration series using the NCGC unique quantitative screening (qHTS) platform to find inhibitors for EPAC1. In addition, this assay will also be used as a counterscreen for the EPAC2 qHTS. This fluorescent based assay is developed and validated for EPAC1 that measures exchange using EPAC effector Rap1 complex with BODIPY-GDP, a GDP analog with a tethered fluorophores. Inhibitors are identified by monitoring the change in fluorescence signal as the exchanged free BODIPY-GDP has a reduced fluorescence compared to Rap1-bound BODIPY-GDP. Decrease in signal (inhibition) is the desired outcome for the EPAC1 antagonist while no activity in this assay is desired for the EPAC2 antagonist counterscreen. de Rooij, J., Zwartkruis, F. J., Verheijen, M. H., Cool, R. H., Nijman, S. M., Wittinghofer, A., and Bos, J.L. (1998) Nature 396, 474-477 [2] Kawasaki, H., Springett, G. M., Mochizuki, N., Toki, S., Nakaya, M., Matsuda, M., Housman, D. E., and Graybiel, A. M. (1998) Science 282, 2275-2279 NIH Chemical Genomics Center [NCGC] NIH Molecular Libraries Probe Centers Network [MLPCN] MLPCN Grant: NS066510 Assay Submitter (PI): Xiaodong Cheng, The University of Texas, Medical Branch
Briefly, three uL of reagents (100 nM EPAC1, 250 nM RAP1B-BODIPY-GDP, 50 uM GDP) were dispensed into a 1536-well Greiner black solid-bottom medium binding assay plate. Controls and test compounds (23 nL) were transferred to the plate via a Kalypsys pin tool equipped with a 1536-pin array. The plates were centrifuged at 1,000 rpm for 15 seconds followed by 5 minute incubation at room temperature. The assay plates were read at 5 minute intervals for 30 minutes in the ViewLux plate reader using 480nm excitation and 540nm emission filters. The results were normalized to the […] positive control ATA and DMSO.
Potency means the concentration at half of the fitted maximal effect.

Sequence of Rap guanine nucleotide exchange factor 3 (Homo sapiens) (O95398 whole entry, looked up): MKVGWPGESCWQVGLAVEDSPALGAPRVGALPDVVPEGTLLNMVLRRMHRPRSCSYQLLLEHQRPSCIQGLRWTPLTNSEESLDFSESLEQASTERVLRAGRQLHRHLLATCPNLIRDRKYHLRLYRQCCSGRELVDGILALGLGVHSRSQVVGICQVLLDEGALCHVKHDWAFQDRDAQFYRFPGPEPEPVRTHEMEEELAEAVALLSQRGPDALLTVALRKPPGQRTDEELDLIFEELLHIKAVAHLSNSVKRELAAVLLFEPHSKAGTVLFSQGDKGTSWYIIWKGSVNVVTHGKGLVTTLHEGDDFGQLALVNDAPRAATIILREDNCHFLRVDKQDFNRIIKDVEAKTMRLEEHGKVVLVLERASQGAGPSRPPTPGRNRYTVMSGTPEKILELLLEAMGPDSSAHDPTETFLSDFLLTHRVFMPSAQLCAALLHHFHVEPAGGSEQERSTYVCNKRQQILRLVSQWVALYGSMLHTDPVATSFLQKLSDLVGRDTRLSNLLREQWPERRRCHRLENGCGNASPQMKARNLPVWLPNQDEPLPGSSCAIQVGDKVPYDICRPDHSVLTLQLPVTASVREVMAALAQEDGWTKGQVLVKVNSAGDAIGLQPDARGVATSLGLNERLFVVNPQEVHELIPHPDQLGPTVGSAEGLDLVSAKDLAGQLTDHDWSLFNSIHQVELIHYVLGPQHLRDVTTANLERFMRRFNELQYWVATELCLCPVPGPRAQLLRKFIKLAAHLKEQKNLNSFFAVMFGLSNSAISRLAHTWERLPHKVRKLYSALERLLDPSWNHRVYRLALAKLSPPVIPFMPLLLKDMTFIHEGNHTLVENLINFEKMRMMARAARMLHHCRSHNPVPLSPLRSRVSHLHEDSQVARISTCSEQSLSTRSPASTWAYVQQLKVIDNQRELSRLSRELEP

| SMILES | activity change, negative = inhibition | Potency |
| --- | --- | --- |
| O=C(O)CC/C(=C\c1cc2c(cc1Br)OCO2)c1nc2ccccc2s1 | -2.3% |  |
| CC(=O)N1Cc2cc(C(=O)NCc3cccc(F)c3)nc(-c3cccc(C4=CCCC4)c3)c2[C@H]1CCO | -4.59% |  |
| CCCCc1c(-c2ccc(Br)cc2)ncn1CCc1ccccc1OC | -8.85% |  |
| COc1cccc(-c2nc3nc(C)cc(C)n3c2NC2CCCCC2)c1 | -3.19% |  |
| Nc1[nH]c(C(=O)c2ccccc2)c(-c2ccncc2)c1C(=O)NCc1cccc2ccccc12 | 7.33% |  |
| Cn1cnc(S(=O)(=O)N2C[C@@H](O)COC[C@@H]3O[C@H](CC(=O)NC4CCC4)CC[C@H]32)c1 | -13.4% |  |
| CCOC(=O)[C@]12CCCC=C1N(Cc1ccc3c(c1)OCO3)C(=O)[C@H](CC(=O)NCc1cccs1)C2 | -8.51% |  |
| COC(=O)[C@@]12C[C@@H](CC(=O)N3CCCCC3)C(=O)N(Cc3ccc4c(c3)OCO4)C1=CCC(C)(C)C2 | 5.33% |  |
| CCOC(=O)c1ccc(-c2ccc3ncnc(N(C)Cc4sccc4C)c3c2)o1 | -20.6% |  |
| CC(C)C[C@@H]1Cc2[nH][nH]c(=O)c2[C@H](CCc2ccccc2)O1 | -20% |  |
| O=C1Nc2ccccc2NC(c2ccc3c(c2)OCO3)=C1N(Cc1ccc(F)cc1)C(=O)c1ccco1 | -26.5% |  |
| FC(F)(F)c1cccc(-c2nc3ccccc3n2C(c2ccccc2)c2nc3ccccc3[nH]2)c1 (centres undefined) | -10.9% |  |
| Cc1nccn1-c1ccc(NC(=O)[C@H]2O[C@@H](n3ccc(=O)[nH]c3=O)[C@H](O)[C@@H]2O)cc1 | -7.46% |  |
| COc1ccc(C2=NN(c3nc4ccccc4s3)C(=O)C2)cc1 |  | 79.4 µM (active) |
| O=C(NC1CCCC1)C1c2ccccc2OCC(=O)N1Cc1ccccc1 (centres undefined) | -15.9% |  |
| CCC(C(=O)NC(C)(C)C)n1c(-c2ccccc2)nc2ccccc21 (centres undefined) | -11.7% |  |
| Cc1ccc(-c2nc3c(C)cc(Br)cn3c2Cc2ccccc2)cc1 | -12.7% |  |

| SMILES | activity change, negative = inhibition | Potency |
| --- | --- | --- |
| Fc1cccc(Cc2c(-c3ccc(Cl)cc3)nc3ccc(Cl)cn23)c1 | -25.5% |  |
| Cc1c(CC(=O)N2CCN(C(=O)C3COc4ccccc4O3)CC2)c(=O)oc2c(O)c(O)ccc12 (centres undefined) |  | 100 µM (active) |
| CC1(C)OC(=O)C2=C(C[C@@H](C3CCCCC3)O[C@@H]2c2ccc(Cl)cc2)O1 | -25.4% |  |
| CN(C)C1CN(Cc2cn(Cc3ccccc3)nn2)S(=O)(=O)C1 (centres undefined) | -19.8% |  |
| O=C(NCc1ccccc1)C1c2ccccc2OCC(=O)N1C1CC1 (centres undefined) | -2.01% |  |
| CC(C)C[C@H]1CNC(=O)C(=O)N1C[C@H]1CCCN1C[C@H](Cc1ccc(O)cc1)N1C[C@H](CC(C)C)N(CC2CCCCCC2)C(=O)C1=O | -10.1% |  |
| CC(C)(C)C1CCC(=O)N2CCC[C@]2(c2ccccc2)C1 (some centres undefined) | -18.9% |  |
| Cc1ccc(S(=O)(=O)N2[C@@H](Cc3ccccc3)CO[C@H]2CC(=O)OCc2ccccc2)cc1 | 5.33% |  |
| COc1ccc(N2c3ccccc3CN(Cc3ccccc3)[C@@H](C)[C@H]2Cc2ccc(-c3ccccc3)cc2)cc1 | 18.8% |  |
| COC(=O)c1ccc2nc(-c3ccc(C)cc3)c(Cc3ccc(OC)cc3C)n2c1 | -20.7% |  |
| Oc1c(Cl)cc(Cl)c(Cl)c1Cc1c(O)c(Cl)cc(Cl)c1Cl |  | 70.8 µM (active) |
| CCC(c1nc2ccccc2[nH]1)n1c(=O)c(-c2cccs2)nc2ccccc21 (centres undefined) | 12.6% |  |
| CO[C@@H]1CN(C)C(=O)c2cc(NC(=O)Nc3cc(F)ccc3F)ccc2OC[C@H](C)N(C(=O)c2ccccn2)C[C@@H]1C | -5.4% |  |
| CCCNC(=O)c1cc2c(c(-c3cccc(-c4ccc(C#N)cc4)c3)n1)[C@@H](CCO)N(C(=O)CC)C2 | -12.9% |  |
| Nc1[nH]c(C(=O)c2ccccc2)c(-c2ccc(Br)cc2)c1C(=O)NC1CC1 | -28.1% |  |
| CCOC(=O)[C@]12CCCC=C1N(CCC1=CCCCC1)C(=O)[C@H](CC(=O)NCCCCc1ccccc1)C2 | -11.2% |  |
| CC[C@@H]1CC2=C(C(=O)OC(C)(C)O2)[C@@H](CC)O1 | 2.98% |  |
